Laboratory results as given in PubChem BioAssay AID488893 (Broad Institute, 2010).
Potency and affinity values are given separately. Values without a mark were called inactive.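 Rule for the calls: active = falling signal whose fitted half-maximal dose is at most ten times the top valid tested dose; inconclusive = flat curve with 30 to 70% inhibition, or poor fit; inactive = the rest, including changes in the wrong direction.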

Test: single-agent antifungal toxicity in C. albicans – CaCi-2 strain, Alamar Blue, dry powder, set 2, counter-screen for antifungal drug resistance project, dose response (AID 488893)
Details: C. albicans CaCi-2 (fluconazole-resistant clinical isolate) growth, Alamar Blue fluorescence, 48 h; series mostly up to 26 µM; activity change, negative = inhibition: at the top concentration

Row | SMILES | activity change, negative = inhibition
1 | O=C(c1ccc(Cl)cc1)N1CCN(c2ccnc3ccc(Cl)cc23)CC1 | -11.8%
2 | N#Cc1ccc(N2CCN(C(=O)c3ccc(Cl)cc3)CC2)nc1 | 16.7%
3 | O=C(c1ccc(Cl)cc1)N1CCN(c2ccnc3ccccc23)CC1 | -9.45%
4 | O=C(c1ccc(Cl)nc1)N1CCN(c2ccnc3cc(Cl)ccc23)CC1 | -11.7%
5 | CC(C)C(=O)N1CCN(c2ccnc3cc(Cl)ccc23)CC1 | 32.7%
6 | O=C(c1ccc(Cl)cc1)N1CCCN(c2ccnc3cc(Cl)ccc23)CC1 | 2.42%
7 | O=C(C1CCC1)N1CCN(c2ccnc3cc(Cl)ccc23)CC1 | 44.9%
8 | COc1ccnc(N2CCN(C(=O)c3ccc(Cl)cc3)CC2)c1 | -5.09%
9 | O=C(O)Cn1nc(-c2ccccc2)c2ccccc21 | 8.12%
10 | Cc1cc(N2CCN(C(=O)c3ccc(Cl)cc3)CC2)c2ccc(F)cc2n1 | 19.2%
11 | O=C(c1ccc(Cl)cc1)N1CCN(c2ccccn2)CC1 | -10.9%
12 | Cc1cc(N2CCN(C(=O)c3ccc(Cl)cc3)CC2)c2ccccc2n1 | 0.168%
